PrPC TRFRET = reduces human prion protein on the cell surface. P04156. cell surface PrPC, TR-FRET read-out. inhibition, % at 13.8 µM. actives 0.43% (n = 370,000); in the data active = inhibition above about 24%; also: 0% = median of the test wells and 100% = reference compound wells
Mtb hypoxia rep = Mtb hypoxia fluorescent reporter inhibition. AID 1159583. actives 0.1% (n = 300,000). M. tuberculosis hypoxia-regulated fluorescent reporter, fluorescence. fluorescence inhibition, % (concentration not given with the values); in the data active = fluorescence inhibition mostly above about 23%, no sharp cut-off; inactive = mostly below about 17%
PrP 5UTR inh = suppresses PrP 5' UTR mRNA reporter expression; cell-based PrP 5' UTR mRNA reporter, plate reader; inhibition, % (concentration not given with the values); actives 0.35% (n = 340,000); AID 488862; in the data active = inhibition above about 52%; also: 0 = median of the neutral control wells
Yp Topo-I inh = Y. pestis Topo-I inhibition via cleavage products; Y. pestis Topo-I cleavage product accumulation, plate reader; activity, % at 10 µM; actives 0.064% (n = 360,000); AID 504884; in the data active = activity above about 50%, passing the limit was not always enough
GDH-TPI inh = GDH-TPI coupled enzyme inhibition counter-screen | GDH-TPI coupled enzyme counterscreen, NADH absorbance | inhibition, % at 4.8 µM | actives 1.2% (n = 360,000); in the data active = inhibition above about 30%;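 also: 0% = DMSO wells and 100% = wells lacking the enzyme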
Mtb FBA inh = inhibits M. tuberculosis FBA enzyme; P9WQA3; purified M. tuberculosis FBA, fluorescence read-out; inhibition, % at 1 µM; actives 2.3% (n = 360,000); in the data active = inhibition above about 27%;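 also: 0% = vehicle and 100% = reference inhibitor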
PrPC TRFRET cf = confirmation of inhibitors of cell surface human prion protein; shares compounds with PrPC TRFRET; cell surface PrPC level, TR-FRET; inhibition, % at 13.8 µM; actives 65% (n = 1,500); AID 743200; in the data active = inhibition above about 25%
LD9 cytotox = kills or reduces viability of LD9 cells in PrPc counter-screen; shares compounds with PrPC TRFRET; LD9 cells cytotoxicity, luminescence viability; inhibition, % at 13.8 µM; actives 29% (n = 1,500); AID 743201; in the data active = inhibition above about 9.5%
Starred values were filed as active, the others as inactive; . = no result given. A selection: hits, their analogues and other compounds. The true share with any hit is near 3.8%.

SMILES	PrPC TRFRET	Mtb hypoxia rep	PrP 5UTR inh	Yp Topo-I inh	GDH-TPI inh	Mtb FBA inh	PrPC TRFRET cf	LD9 cytotox
CCn1cc(Cl)c(C(=O)Nc2ccccc2C(N)=O)n1	54*	3	-19	3	-1	5	11	-5
C=CCOc1ccc(C=NNC(=O)CN(c2cc(Cl)ccc2OC)S(=O)(=O)c2ccc(C)c([N+](=O)[O-])c2)cc1	.	4	.	.	.	.	.	.
Cc1ccc2oc(=O)c3cc(C(=O)NCCCN4CCN(C)CC4)sc3c2c1	-6	8	-10	-10	22	14	.	.
CCOC(=O)c1c(-c2ccccc2)csc1NC(=O)CSc1nncs1	42*	5	-4	28	6	2	39*	-1
CN(Cc1c(C(=O)NN=Cc2ccccc2)nnn1-c1nonc1N)c1ccccc1	.	5	.	.	.	.	.	.
CCOC(=O)C(=NNC(=O)c1ccccc1)c1ccccc1	.	10	.	.	.	.	.	.
Cc1cc(OCC(=O)N2CCC(C(=O)NCC(C)C)CC2)c2c3c(c(=O)oc2c1)CCCC3	4	5	4	7	6	6	.	.
COC(=O)Cc1c(C)c2ccc(OCC(=O)N3CCCC(C)C3)c(C)c2oc1=O (stereo unspecified)	26*	4	-8	23	10	120*	38*	9
CNC(=O)c1cc(Oc2ccc(NC(=O)Nc3ccc(Cl)c(C(F)(F)F)c3)cc2)ccn1	27*	.	31	-22	-8	0	17	6
COC(=O)Oc1ccc(C=NNC(=O)CSCc2ccc(Cl)cc2)cc1OC	.	1	.	.	.	.	.	.
C[C@H]1[C@H](OC(=O)CCC(=O)NCc2ccc(C(=O)O)cc2)O[C@@H]2O[C@@]3(C)CC[C@H]4[C@H](C)CC[C@@H]1C24OO3	.	.	-18	4	2	1	.	.
COC(=O)[C@]1(C)N[C@H](c2ccc(-c3cccc(Cl)c3)cc2)[C@@H]2C(=O)N(C)C(=O)[C@@H]21	4	.	-24	11	-4	1	.	.
Cc1cccc(CC(=O)NCCn2c(C)cc3ccccc32)c1	27*	10	-28	13	7	-2	8	-4
CC1CCC(NC(=O)c2cc3c(s2)CCCC3)CC1 (stereo unspecified)	50*	.	-57	1	-2	3	63*	2
CC(=O)c1cccc(NC(=O)C2=CN3CCS(=O)(=O)N=C3C=C2)c1	46*	2	-8	-1	4	6	46*	5
NS(=O)(=O)c1ccc(NC(=O)CSc2nc3ccccc3c(=O)n2-c2ccc(Br)cc2)cc1	34*	.	.	.	.	.	20	-1
CC(Oc1ccc2c(-c3ccccc3)cc(=O)oc2c1)C(=O)NCCN1CCOCC1 (stereo unspecified)	-8	0	-10	4	21	-2	.	.
Cc1ccccc1NC(=S)NNC(=O)c1ccncc1	-6	7	-20	11	12	1	.	.
O=C(NN=Cc1cccc(F)c1)c1c(O)c2ccccc2[nH]c1=O	.	-2	.	.	.	.	.	.
COC(=O)C1=C(C(=O)OC)C2OC1c1cc3ccccc3cc12	45*	.	-18	26	-1	3	17	98*
O=C(NCc1cccnc1)c1sc2ccccc2c1Cl	8	-4	-18	5	-1	1	.	.
O=S1(=O)N=C(N(CCO)N=C/C=C/c2ccccc2)c2ccccc21	.	3	.	.	.	.	.	.
O=[N+]([O-])c1c(Nc2ccc(O)cc2)cc(Cl)c2nonc12	80*	.	-60	-20	10	-8	94*	99*
Oc1cc2c(cc1O)C1c3ccc(O)c(O)c3OCC1(O)C2 (stereo unspecified)	42*	.	-5	1	14	3	55*	-1
CC(C)N(C(=O)CSc1n[nH]c(=O)n1CCc1ccccc1)C(C)C	-3	9	-24	1	-6	-1	.	.
SMILES	PrPC TRFRET	Mtb hypoxia rep	PrP 5UTR inh	Yp Topo-I inh	GDH-TPI inh	Mtb FBA inh	PrPC TRFRET cf	LD9 cytotox
CCOc1ccc(-n2nc3c(SCCN4CCCC4)nnc(C)c3c2C)cc1	55*	2	-17	20	11	2	74*	-3
Clc1ccc(N/N=C/c2cccnc2)cc1	25*	.	-37	-4	12	4	17	2
Cn1c2ccccc2c(=O)c2ccc(C#Cc3ccc(N)cc3)cc21	29*	6	-18	-19	27	12	53*	19*
CC[C@H](CO)Nc1nc(Nc2cccc(Cl)c2)c2ncn(C(C)C)c2n1	25*	.	2	2	19	-1	20	11*
CC1CN(c2ccc(Cl)cc2)c2nc3c(c(=O)[nH]c(=O)n3C)n2C1 (stereo unspecified)	38*	10	0	3	8	3	2	-3
CCOc1ccc2oc(C(=O)O)c(C)c2c1	1	8	-21	1	2	18	.	.
O=C(O)c1cc(-c2cccs2)nc2ccc(Br)cc12	40*	.	-24	9	13	17	78*	-5
C=CCNC(=O)c1onc(CSc2ccc(OC)cc2)c1C(=O)O	37*	7	-22	10	6	0	5	-6
COC(=O)CSc1nc(COc2ccccc2)nc2ccccc12	49*	6	-8	-18	6	-1	66*	-6
CCOC(=O)CSc1nc2ccccc2c(=O)[nH]1	5	4	-64	2	7	5	.	.
COC(=O)C1=C(c2ccc(OC)c(OC)c2)CC2CCC1N2C(=O)NCC1CC1 (stereo unspecified)	.	9	.	.	.	.	.	.
Cc1ccc(CSC(Nc2ccc(F)cc2)=C(C#N)C#N)cc1	33*	0	-15	17	12	-3	36*	25*
CS(=O)(=O)Nc1ccccc1C(=O)N1CCOCC1	34*	-2	-30	0	8	0	9	-5
COC(=O)C1=C(C)N(CC(C)C)C(=S)NC1c1ccc(-c2ccccc2)cc1 (stereo unspecified)	25*	.	.	.	.	.	14	0
CC[C@@H]1C[C@H]2CC[C@H](O2)[C@H](C)C(=O)O[C@@H](C)C[C@@H]2CC[C@@H](O2)[C@@H](C)C(=O)O[C@H](C)C[C@H]2CC[C@H](O2)[C@H](C)C(=O)O[C@@H](C)C[C@@H]2CC[C@@H](O2)[C@@H](C)C(=O)O1	39*	.	.	.	.	.	56*	55*
CC(=NNC(=O)c1nn(C)cc1Br)c1ccncc1	.	5	.	.	.	.	.	.
CC(=NO)c1ccc(Cl)c(Cl)c1	.	15	.	.	.	.	.	.

Bioassay records deposited in PubChem BioAssay by several laboratories.
